Measurements: PubChem BioAssay (EPA / NIEHS)
Results filed as inconclusive are left out. Active and inactive are the calls of the source. The calls were made as follows: active = hit-call score of the fitted dose curve at least 0.9, where 1 is the maximum; inconclusive = response in the unintended direction; inactive = score below 0.9.

assay: TOX21_p53_BLA_p5_viability: Viability Assessment in the Tox21 HCT-116 p53 Agonism Beta-lactamase Assay, Phase 5 (AID 2283600)
From the text: TOX21_p53_BLA_p5 is a cell-based, single-readout assay that uses HCT116, a human intestinal cell line, […] in a 1536-well plate.TOX21_p53_BLA_p5_viability is an assay readout measuring cellular ATP content and detected with CellTiter-Glo Luciferase-coupled ATP quantitation.TOX21_p53_BLA_p5_viability used a type of viability reporter where loss-of-signal activity can be used to understand changes in the cell viability. Furthermore, this assay endpoint can be referred to as a secondary readout, because this assay has produced multiple assay endpoints where this one serves a viability function. To generalize the intended target to other relatable targets, this assay endpoint is annotated to the cell cycle intended target family, where the subfamily is cytotoxicity.
Thawing Method: Place 14 mL of pre-warmed thaw medium into a 15 mL of conical tub. Remove the vial of cells to be thawed from liquid nitrogen and thaw rapidly by placing at 37C in a water bath with gentle agitation for 1-2 minutes. Decontaminate the vial by wiping with 70% ethanol before opening in a biological safety cabinet. Transfer the vial contents drop-wise into 14 mL of thaw medium in a sterile 15-mL conical tub. Centrifuge cells at 900 rpm for 4 minutes and resuspend in thaw medium. Transfer contents to the T75 tissue culture flask containing Thaw Medium and place flask in a humidified 37C/5% CO2 incubator. Switch to growth medium at first passage.Propagation Method: Aspirate medium, rinse once in DPBS, add 0.25% Trypsin/EDTA and swirl to coat the cell evenly. Add an equal volume of Growth Medium to inactivate Trypsin after 2-3 minutes incubation at 37C. Centrifuge cells at 900 rpm for 4 minutes and resuspend in growth medium. Cell should be passage or fed at least twice a week.Assay Protocol: Harvest cells from culture in growth medium and resuspend in assay medium. 2.2 Dispense 4000 cells/5 uL/well into 1536-well black/clear bottom plates using a Multidrop dispenser. After the cells were incubated at 37C for 5 hours, 23 nL of compounds dissolved in DMSO were transferred to the assay plate by a PinTool resulting in a 217-fold dilution. Incubate the plates for 16 hours at 37C, 5% CO2. Add 1 uL of 6X LiveBLAzer FRET B/G (CCF4-AM) Substrate Mixture to each well using a BioRAPTR dispenser and incubate the plates at room temperature for 2 hours. Measure fluorescence intensity at 460 and 530 nm emission and 405 nm excitation by an Envision detector. Data is expressed as the ratio of 460nm/530nm emissions. Add 4 uL of Cell-titer Glo to each well using BioRAPTR and incubate the plates at room temperature for […]. For cell viability readout that measures cytotoxicity, 4 ul/well of CellTiter-Glo reagent was added into the assay plates using a Flying Reagent Dispenser. After 30 min incubation at room temperature, the luminescence intensity in the plates was measured using a ViewLux plate reader.

SMILES	outcome	AC50
NC(=O)CS(=O)C(c1ccccc1)c1ccccc1 (stereo not given)	inactive	
O=S(=O)(Cl)Cl	inactive	
Oc1ccc(C(=C(Cl)Cl)c2ccc(O)cc2)cc1	inactive	
c1cc[n+]2c(c1)-c1cccc[n+]1CC2	inactive	
CCC(C)c1cc([N+](=O)[O-])cc([N+](=O)[O-])c1OC(=O)C=C(C)C (stereo not given)	inactive	
OCC(Cl)CCl (stereo not given)	inactive	
C[C@]12CCC(=O)C[C@@H]1CC[C@@H]1[C@@H]2CC[C@@]2(C)[C@H]1CC[C@]2(C)O	inactive	
CNC1(c2ccccc2Cl)CCCCC1=O (stereo not given)	inactive	
C[C@@H]([C@H](O)c1ccccc1)N(C)C	inactive	
CNC(=O)Oc1ccccc1C(=O)Nc1ccccc1	inactive	
Cc1ccccc1-n1c(CF)nc2ccc(N)cc2c1=O	inactive	
CN(C)CCc1c[nH]c2cccc(OP(=O)(O)O)c12	inactive	
O=C([O-])c1ccccn1.O=C([O-])c1ccccn1.O=C([O-])c1ccccn1.[Cr+3]	inactive	
O=[N+]([O-])C(Br)Br	inactive	
O=C(O)C(Br)Br	inactive	
C[C@]12CC[C@@H]3c4ccc(OC(=O)N(CCCl)CCCl)cc4CC[C@H]3[C@@H]1CC[C@@H]2OP(=O)(O)O	inactive	
CC[C@H](OC(C)=O)C(C[C@H](C)NC)(c1ccccc1)c1ccccc1	inactive	
O=C1C=C2C=C[C@@H]3C[C@@]2(O1)[C@H]1CCCCN31	inactive	
[O]=[Cd]	inactive	
CC(Cc1ccccc1)NCc1ccccc1Cl (stereo not given)	inactive	

SMILES	outcome	AC50
CNC(=O)NC(O)C(Cl)(Cl)Cl (stereo not given)	inactive	
C[C@@H]1[C@H]2Cc3ccc(O)cc3[C@]1(C)CCN2C	inactive	
O=C(Cl)CCl	inactive	
CC(=O)O[C@H]1C[C@H](O[C@H]2[C@@H](O)C[C@H](O[C@H]3[C@@H](O)C[C@H](O[C@H]4CC[C@@]5(C)[C@H](CC[C@@H]6[C@@H]5C[C@@H](O)[C@]5(C)[C@@H](C7=CC(=O)OC7)CC[C@]65O)C4)O[C@@H]3C)O[C@@H]2C)O[C@H](C)[C@H]1O[C@@H]1O[C@H](CO)[C@@H](O)[C@H](O)[C@H]1O		0.0758 µM (active)
C=CCSSCC=C	inactive	
CC(Cc1ccccc1)NCCn1cnc2c1c(=O)n(C)c(=O)n2C (stereo not given)	inactive	
CC(C)NCC(O)c1ccc([N+](=O)[O-])cc1 (stereo not given)	inactive	
O=C(Cl)OCc1ccccc1	inactive	
CCC(C(N)=O)N1CCCC1=O (stereo not given)	inactive	
COC(=O)C1(O)c2ccccc2-c2ccccc21	inactive	
Fc1ccc(C(OCCN2CCN(CCCc3ccccc3)CC2)c2ccc(F)cc2)cc1		38.4 µM (active)
C1CN(P2(N3CC3)=NP(N3CC3)(N3CC3)=NP(N3CC3)(N3CC3)=N2)CCO1 (stereo not given)	inactive	
[S]=[Sb](=[S])[S][Sb](=[S])=[S]	inactive	
COC(=O)c1ccc(CBr)cc1	inactive	
CCOP(=O)(OCC)Oc1ccc([N+](=O)[O-])cc1	inactive	
COc1ccc2c(c1OC)CN1CCc3cc4c(cc3C1C2)OCO4 (stereo not given)	inactive	
C=CC(C)=O	inactive	
CCCCCCCCCCCCCCCCCC(=O)O	inactive	
C=CC[C@]1(O)CC[C@H]2[C@@H]3CCC4=CCCC[C@@H]4[C@H]3CC[C@@]21C	inactive	
ClCC1CO1 (stereo not given)	inactive	
